Measured values from PubChem BioAssay AID652283 (National Center for Advancing Translational Sciences (NCATS), 2013).
Inconclusive results are not listed. A number with no mark means an inactive call. Active and inactive are the calls of the source. The call rests on the fitted dose curve; in most records, active means well fitted inhibition curve with a large enough effect; inconclusive means small, poorly fitted or top-dose-only effect; inactive means no such curve, though single readings can be large or run the other way.

Assay: qHTS Assay for Lipid Storage Modulators: COS7 Assay against Probe and Analogs
Conditions: COS7 lipid droplet area, BODIPY imaging, 18 h; cells loaded with 400 µM oleic acid
Summary of the method: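 Lipid droplets, stained with BODIPY 493/503 (nuclei with Hoechst), were counted from microscope images by visual examination and image segmentation. Before fixation, COS7 cells had 17-18 h compound exposure with 400 microM oleic acid in 5% FBS medium, 0.2% DMSO.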

Structure (SMILES)	Potency	max response [%]
O=C(NCCc1ccc(OCC(F)(F)F)c(OCC(F)(F)F)c1)c1cc2sccc2n1Cc1ccccc1	2.96 µM (active)	
CCOc1cc2c(cc1OCC)CN(C(=O)c1cc3sccc3n1Cc1ccccc1)CC2	3.32 µM (active)	
CCOc1ccc(CCNC(=O)Cc2ccccc2)cc1OCC		-10.6
CCOC(=O)C1CCN(C(=O)C(C)(C)NC(=O)Nc2ccc(C#N)cc2)CC1		-15.2
O=C(Cc1ccccc1)NC1CCCc2c1cnn2-c1ccc(F)cc1F (centres undefined)		1.55
CCOc1ccc(CCNC(=O)C2(c3ccccc3)CC2)cc1OCC		2.24
CCOc1ccc(CCNC(=O)c2cc3sccc3[nH]2)cc1OCC		-4.32
CC(C)(C)OC(=O)NCCOCCOCCOCCn1ncc2c1CCCC2NC(=O)c1ccccn1 (centres undefined)		0.489
O=C(NC1CCCc2c1cnn2-c1ccc(F)cc1F)C1CCCCN1 (centres undefined)		-10.9
O=C(O)c1cccc(-c2noc(-c3ccccc3F)n2)c1		-6.12
O=C(O)CCc1ccc(NCc2cccc(Oc3ccccc3)c2)cc1		-0.35
CC(C)(C)OC(=O)NC1CCCc2c1cnn2-c1ccc(F)cc1F (centres undefined)		3.11
CCN(CC)C(=O)C1CCN(C(=O)C(C)(C)NC(=O)Nc2ccccc2Cl)CC1		-9.22
O=C(NC1CCCc2c1cnn2-c1ccc(F)cc1F)C1CCCCC1 (centres undefined)		3.71
CCOc1ccc(CCNC(=O)C2=C(C)OCCO2)cc1OCC		10.4
Cc1cccc(-c2ccc3ncnc(NCc4cccc(F)c4)c3c2)c1		-9.55
CCOc1ccc(CCNC(=O)c2cc3c(s2)CCC3)cc1OCC	11.8 µM (active)	

Structure (SMILES)	Potency	max response [%]
CCOC(=O)C1CCN(C(=O)C(C)(C)NC(=O)Nc2ccc(Oc3ccccc3)cc2)CC1	6.62 µM (active)	
CCOc1ccc(CCNC(=O)C2COc3ccccc3O2)cc1OCC (centres undefined)	18.7 µM (active)	
Cc1cc2c(cc1C1(c3ccc(C(=O)O)cc3)CC1)C(C)(C)CCC2(C)C		-1.19
CCOc1ccc(CCNC(=O)c2cc3ccccc3n2Cc2ccc(Cl)c(F)c2)cc1OCC	0.332 µM (active)	
O=C(Nc1cccc2c1cnn2-c1ccc(F)cc1)c1ccccn1		3.22
O=C(NC1CCCc2c1cnn2-c1ccc(F)cc1F)C1CC1 (centres undefined)		3.35
CCOc1ccc(CCNC(=O)c2cnon2)cc1OCC		8.92
CCOc1ccc(CCN(C)C(=O)c2cc3sccc3n2Cc2ccccc2)cc1OCC	11.8 µM (active)	
CC(C)(NC(=O)Nc1ccccc1Cl)C(=O)N1CCC(C(=O)O)CC1		21.7
O=C(CCCCCCC(=O)Nc1ccccc1)NO		-18.2
CCOc1ccc(CCNC(=O)c2ccccn2)cc1OCC		1.41
O=C(N[C@H]1CCCc2c1cnn2-c1ccc(F)cc1F)c1ccccn1		6.84
CCn1c(C(=O)NCCc2ccc(OC)cc2)cc2sccc21		14.9
CN(C)Cc1ccc(-c2nc3cccc4c3n2CCNC4=O)cc1		3.13
CCOc1ccc(CCNC(=O)c2cccs2)cc1OCC		-20.6
CCOc1ccc(CCNC(=O)c2cc3sccc3n2Cc2ccccc2)cc1OCC	0.935 µM (active)	
CCOc1ccc(CCNC(=O)CN(C)C)cc1OCC		-3.2
